About 79,000 compounds went through this panel and 15% of them were active in at least one assay; those are over-represented in the sample as a whole. Calls of active or inactive are those of the source. Rule as the data show it: active = growth inhibition above about 70%; inactive = the rest.
Columns and labels:
[1] = NCI Yeast Anticancer Drug Screen. Data for the mec2-1 strain (AID 157); conditions: S. cerevisiae mec2-1 strain, stronger effect = higher value
Procedure, shortened: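 Yeast mec2-1 mutant treated with compound. Readout: growth inhibition vs vehicle controls.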

[2] = NCI Yeast Anticancer Drug Screen. Data for the rad14 strain (AID 159);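 also: 0% = growth of vehicle-treated control cultures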; conditions: S. cerevisiae rad14 strain growth inhibition, stronger effect = higher value
Procedure, shortened: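 DNA repair-defective yeast, compound-exposed; % growth inhibition derived by comparison with vehicle-treated controls.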

[3] = NCI Yeast Anticancer Drug Screen. Data for the sgs1 mgt1 strain (AID 161);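 also: 0% = growth of cultures given vehicle only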; conditions: S. cerevisiae sgs1 mgt1 strain, stronger effect = higher value
Procedure, shortened: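 Genetically altered yeast, compound exposure, growth inhibition relative to vehicle.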

[4] = NCI Yeast Anticancer Drug Screen. Data for the bub3 strain (AID 167); conditions: S. cerevisiae bub3 mutant strain, stronger effect = higher value
Procedure, shortened: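 In this screen, a yeast mutant lacking normal mitotic checkpoint function is challenged with compound. Relative growth versus vehicle gives the inhibition value.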

[5] = NCI Yeast Anticancer Drug Screen. Data for the wt2 strain (AID 169);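 also: 0% = growth of vehicle-treated yeast cultures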; conditions: S. cerevisiae wt2 strain growth inhibition, stronger effect = higher value
Procedure, shortened: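 Read-out: growth inhibition versus vehicle-treated control cultures after compound exposure of the yeast strain.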

[6] = NCI Yeast Anticancer Drug Screen. Data for the mlh1 strain (AID 171);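 also: 0% = growth of vehicle-treated control cultures of the same strain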; conditions: S. cerevisiae mlh1 strain growth inhibition, stronger effect = higher value
Procedure, shortened: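 Read-out: growth inhibition versus vehicle controls. Strain: engineered yeast with a defined DNA repair or cell cycle defect, compound-treated.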

[7] = NCI Yeast Anticancer Drug Screen. Data for the sgs1 strain (AID 173);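 also: 0% = growth of vehicle-only control cultures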; conditions: S. cerevisiae sgs1 mutant, stronger effect = higher value
Procedure, shortened: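 Read-out: yeast growth inhibition relative to vehicle controls, following compound exposure of a strain with a defined DNA repair/cell cycle alteration.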

[8] = NCI Yeast Anticancer Drug Screen. Data for the mlh1 rad18 strain (AID 175); conditions: S. cerevisiae mlh1 rad18 strain growth inhibition, stronger effect = higher value
Procedure, shortened: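 Yeast w/ defined DNA-repair lesions; compound exposure; growth vs vehicle controls → % inhibition.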

[9] = NCI Yeast Anticancer Drug Screen. Data for the rad18 strain (AID 177); conditions: S. cerevisiae rad18 mutant growth inhibition, stronger effect = higher value
Procedure, shortened: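 Readout: growth inhibition vs vehicle controls. Cells: genetically altered yeast strain, DNA repair defect.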

[10] = NCI Yeast Anticancer Drug Screen. Data for the rad52 strain (AID 147);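 also: 0% = growth of vehicle-treated control cultures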; conditions: S. cerevisiae rad52 mutant growth inhibition, stronger effect = higher value
Procedure, shortened: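 Read-out: growth inhibition versus vehicle-treated controls. Cells were a DNA repair-deficient yeast strain treated with compounds.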

[11] = NCI Yeast Anticancer Drug Screen. Data for the wt1 strain (AID 149);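 also: 0% = growth of vehicle-treated wt1 cultures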; conditions: S. cerevisiae wt1 strain (SPY 50644) growth inhibition, stronger effect = higher value
Procedure, shortened: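 wt1 strain grown with compound or vehicle; inhibition taken from the growth difference.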

[12] = NCI Yeast Anticancer Drug Screen. Data for the rad50EPP+ strain (AID 151);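 also: 0% = growth of vehicle-treated control cultures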; conditions: S. cerevisiae rad50 mutant strain, stronger effect = higher value
Procedure, shortened: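 Growth inhibition read against vehicle controls in rad50EPP+ yeast, a strain altered in DNA damage repair, after compound exposure.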

[13] = NCI Yeast Anticancer Drug Screen. Data for the mgt1 strain (AID 153); conditions: S. cerevisiae mgt1 mutant growth inhibition, stronger effect = higher value
Procedure, shortened: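 mgt1 yeast grown with test compound; read-out is growth inhibition versus vehicle-treated cultures.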

[14] = NCI Yeast Anticancer Drug Screen. Data for the rad50 strain (AID 155);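 also: 0% = growth of vehicle-only cultures of the same strain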; conditions: S. cerevisiae rad50 strain growth inhibition, stronger effect = higher value
Procedure, shortened: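 DNA repair mutant yeast, compound exposure, growth read-out; inhibition is taken relative to vehicle.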

[15] = NCI Yeast Anticancer Drug Screen. Data for the CLN2oe strain (AID 163);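 also: 0% = growth of vehicle-only control cultures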; conditions: S. cerevisiae CLN2oe strain, stronger effect = higher value
Procedure, shortened: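 Read-out: yeast growth inhibition, expressed relative to vehicle-only controls. The strain bears an engineered cell-cycle alteration.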

[16] = NCI Yeast Anticancer Drug Screen. Data for the cln2 rad14 strain (AID 165);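 also: 0% = growth equal to vehicle treated cultures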; conditions: S. cerevisiae cln2 rad14 strain, stronger effect = higher value
Procedure, shortened: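 cln2 rad14 yeast strain; compound exposure; growth inhibition read vs vehicle controls.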

[17] = at 5.0 µM (retest, dose inferred, filed as 0.5)
[18] = at 50.0 µM (retest, dose inferred, filed as 5.0)

Measured: growth inhibition

O=C(/C=C/c1cccc(Br)c1)c1ccc(Cl)cc1
active: [1]; at 50.0 µM 73% | [4]; [18] 84% | [4]; at 100.0 µM 82% | [5]; at 100.0 µM 72% | [6]; at 100.0 µM 76% | [7]; at 100.0 µM 73% | [8]; at 50.0 µM 75.3% | [9]; at 100.0 µM 84%
inactive: [1]; [17] 32% | [1]; at 11.0 µM -51% | [1]; at 33.0 µM -18% | [1]; [18] 47% | [1]; at 100.0 µM 53% | [2]; at 1.2 µM -67% | [2]; at 3.7 µM -46% | [2]; at 11.0 µM -49% | [2]; at 33.0 µM -15% | [2]; at 100.0 µM 46% | [3]; [17] 4% | [3]; [18] 60% | [4]; at 1.2 µM -16% | [4]; at 3.7 µM -7% | [4]; [17] 52% | [4]; at 11.0 µM 38% | [4]; at 33.0 µM 57% | [5]; at 1.2 µM -31% | [5]; at 3.7 µM -28% | [5]; at 11.0 µM -19% | [5]; at 33.0 µM 20% | [6]; at 1.2 µM -30% | [6]; at 3.7 µM -19% | [6]; at 11.0 µM -7% | [6]; at 33.0 µM 19% | [7]; at 1.2 µM -67% | [7]; at 3.7 µM -42% | [7]; at 11.0 µM -7% | [7]; at 33.0 µM 31% | [8]; [17] 26% | [8]; [18] 56% | [9]; at 1.2 µM -37% | [9]; at 3.7 µM -13% | [9]; at 11.0 µM 30% | [9]; at 33.0 µM 61%

Cc1ccc(I)cc1N=C=S
inactive: [10]; at 1.2 µM -5% | [10]; at 3.7 µM 6% | [10]; at 11.0 µM 22% | [11]; at 1.2 µM -12% | [11]; at 3.7 µM -14% | [11]; at 11.0 µM -9% | [12]; at 1.2 µM 15% | [12]; at 3.7 µM 36% | [12]; at 11.0 µM 63% | [13]; at 1.2 µM 31% | [13]; at 3.7 µM 44% | [13]; at 11.0 µM 53% | [14]; at 1.2 µM 8% | [14]; at 3.7 µM 6% | [14]; [17] 32% | [14]; at 11.0 µM 25% | [14]; [18] 62% | [1]; at 1.2 µM -4% | [1]; at 3.7 µM 8% | [1]; [17] 48% | [1]; at 11.0 µM 8% | [1]; [18] 62% | [1]; at 50.0 µM 56.9% | [2]; at 1.2 µM -11% | [2]; at 3.7 µM -10% | [2]; at 11.0 µM 11% | [3]; [17] 0% | [15]; at 1.2 µM -2% | [15]; at 3.7 µM 6% | [15]; at 11.0 µM 10% | [15]; at 33.0 µM 68% | [16]; [17] 52% | [4]; at 1.2 µM 7% | [4]; at 3.7 µM 28% | [4]; [17] 7% | [4]; at 11.0 µM 37% | [6]; at 1.2 µM 28% | [6]; at 3.7 µM 28% | [6]; at 11.0 µM 44% | [7]; at 1.2 µM 6% | [7]; at 3.7 µM 2% | [7]; at 11.0 µM 18% | [8]; [17] 35% | [8]; [18] 50% | [8]; at 50.0 µM 63.1% | [9]; at 1.2 µM 10% | [9]; at 3.7 µM 24% | [9]; at 11.0 µM 41%
active: [10]; at 33.0 µM 82% | [10]; at 100.0 µM 99% | [11]; at 33.0 µM 74% | [11]; at 100.0 µM 99% | [12]; at 33.0 µM 96% | [12]; at 100.0 µM 99% | [13]; at 33.0 µM 96% | [13]; at 100.0 µM 99% | [14]; at 33.0 µM 94% | [14]; at 50.0 µM 79.1% | [14]; at 100.0 µM 99% | [1]; at 33.0 µM 82% | [1]; at 100.0 µM 99% | [2]; at 33.0 µM 94% | [2]; at 100.0 µM 99% | [3]; [18] 100% | [15]; at 100.0 µM 98% | [16]; [18] 100% | [4]; at 33.0 µM 96% | [4]; [18] 100% | [4]; at 100.0 µM 99% | [6]; at 33.0 µM 93% | [6]; at 100.0 µM 99% | [7]; at 33.0 µM 83% | [7]; at 100.0 µM 99% | [9]; at 33.0 µM 86% | [9]; at 100.0 µM 99%

Cc1cc(O)c2c(c1)C(=O)C=C(Br)C2=O
active: [10]; at 3.7 µM 76% | [10]; at 11.0 µM 98% | [10]; at 33.0 µM 98% | [10]; at 100.0 µM 94% | [11]; at 33.0 µM 98% | [11]; at 100.0 µM 96% | [12]; at 3.7 µM 88% | [12]; at 11.0 µM 99% | [12]; at 33.0 µM 99% | [12]; at 100.0 µM 95% | [13]; at 11.0 µM 72% | [13]; at 33.0 µM 98% | [13]; at 100.0 µM 97% | [14]; at 3.7 µM 71% | [14]; at 11.0 µM 97% | [14]; at 33.0 µM 99% | [14]; at 100.0 µM 94% | [1]; at 11.0 µM 94% | [1]; at 33.0 µM 99% | [1]; at 100.0 µM 98% | [2]; at 11.0 µM 97% | [2]; at 33.0 µM 99% | [2]; at 100.0 µM 96% | [15]; at 33.0 µM 99% | [15]; at 100.0 µM 97% | [4]; at 1.2 µM 88% | [4]; at 3.7 µM 86% | [4]; at 11.0 µM 98% | [4]; at 33.0 µM 92% | [4]; at 100.0 µM 98% | [6]; at 11.0 µM 71% | [6]; at 33.0 µM 99% | [6]; at 100.0 µM 98% | [7]; at 33.0 µM 99% | [7]; at 100.0 µM 96% | [9]; at 11.0 µM 95% | [9]; at 33.0 µM 98% | [9]; at 100.0 µM 94%
inactive: [10]; at 1.2 µM 38% | [11]; at 1.2 µM -1% | [11]; at 3.7 µM -2% | [11]; at 11.0 µM 6% | [12]; at 1.2 µM 58% | [13]; at 1.2 µM 7% | [13]; at 3.7 µM 21% | [14]; at 1.2 µM 38% | [1]; at 1.2 µM 40% | [1]; at 3.7 µM 67% | [2]; at 1.2 µM 37% | [2]; at 3.7 µM 64% | [15]; at 1.2 µM 7% | [15]; at 3.7 µM 16% | [15]; at 11.0 µM 40% | [6]; at 1.2 µM 11% | [6]; at 3.7 µM 25% | [7]; at 1.2 µM 4% | [7]; at 3.7 µM 11% | [7]; at 11.0 µM 66% | [9]; at 1.2 µM 10% | [9]; at 3.7 µM 41%

Source: PubChem BioAssay (NCI)
